Source: PubChem BioAssay
A selection: hits, their analogues and other compounds. The true share with any hit is near 6.7%.
C diff growth: inhibitors of Clostridium difficile growth; Clostridium difficile clinical isolate growth, OD600, 24 h; hits give low values; growth activity, negative = inhibition, % at 16 µg/mL (by protocol); hit rate 0.25% among 86,000;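 active = mean growth activity at or below -80% and every replicate also at or below -80%; inconclusive = mean at or below -80% but some replicate above -80%; inactive = mean growth activity above -80%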;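 note: 0% = DMSO wells and -100% = levofloxacin 16 µg/mL wells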
Pf Dd2 inh: inhibitors of Plasmodium falciparum Dd2 growth | activity change, % at 10 µM | AID 1159554 | hit rate 2.3% among 94,000 | P. falciparum Dd2 growth, SYBR Green, 72 h; hits give low values; in the data active = activity change below about -80%; inconclusive = no clear call, values can overlap the other calls
T cruzi growth-1: blocks T. cruzi growth in NIH3T3 culture; T. cruzi beta-gal in NIH3T3, GalScreen luminescence, 90 h; inhibition, % at 8.34 µM; hit rate 5.9% among 77,000; AID 624255;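 active = mean inhibition above about 93%, with at least 55% of replicates each passing it, limit read from the data, passing the limit was not always enough; inconclusive = only one of those two conditions holds; inactive = neither condition holds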
T cruzi growth-2: Trypanosoma cruzi proliferation inhibition | shares compounds with T cruzi growth-1 | T. cruzi beta-gal in NIH3T3, GalScreen luminescence, 90 h | inhibition, % at 8.35 µM | hit rate 72% among 5,600 | AID 651739;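 active = mean replicate inhibition above about 95% and at least 55% of replicates individually reaching it, limit read from the data; inconclusive = only one of the two criteria is met; inactive = neither criterion is met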
T cruzi growth-3: Trypanosoma cruzi proliferation inhibition; inhibition, % at 2.09 µM; shares compounds with T cruzi growth-1; hit rate 21% among 5,600; T. cruzi beta-gal in NIH3T3, GalScreen luminescence, 90 h;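 active = mean inhibition above about 95%, with at least 55% of replicates also reaching it, limit read from the data; inconclusive = meets just one of the two conditions; inactive = meets neither condition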;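 note: plate controls were neutral control median for no effect and positive control median for full effect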
NIH3T3 tox: NIH/3T3 (mouse) viability loss | shares compounds with T cruzi growth-1 | NIH/3T3 viability, CellTiter-Glo ATP luminescence, 90 h | cytotoxicity (signal decrease), % at 8.35 µM | hit rate 14% among 5,600 | AID 651742;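 active = mean signal decrease across replicates above about 35% based on untreated-well scatter, with enough replicates individually passing, limit read from the data; inconclusive = no rule stated though some were filed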;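 note: 0% = median of neutral control wells and 100% = median of positive control wells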
3T3 cytotox 2: cytotoxicity in mouse NIH/3T3 fibroblasts | shares compounds with T cruzi growth-1 | NIH/3T3 viability, CellTiter-Glo ATP luminescence, 90 h | inhibition, % at 24.9 µM | hit rate 56% among 5,600 | AID 651744;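 active = mean loss of cell viability signal at or above a set limit, and enough replicates individually reaching it; inconclusive = meets only the mean limit or only the replicate share; inactive = meets neither condition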;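 note: 0% = median of neutral control wells and 100% = median of positive control wells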
Active calls of the source: *; ? = inconclusive; nt = not tested or not shown.

SMILES	C diff growth	Pf Dd2 inh	T cruzi growth-1	T cruzi growth-2	T cruzi growth-3	NIH3T3 tox	3T3 cytotox 2
COc1ccc(CN(C)C[C@H]2OCCCC[C@@H](C)Oc3ccc(NC(=O)Nc4ccc(OC)cc4)cc3C(=O)N([C@H](C)CO)C[C@@H]2C)cc1	nt	-29	38	nt	nt	nt	nt
COc1ccccc1C#Cc1ccc2c(c1)O[C@@H](CN(C)C)[C@H](C)CN([C@H](C)CO)S2(=O)=O	3	-59	nt	nt	nt	nt	nt
COc1ccccc1C#Cc1ccc2c(c1)O[C@@H](CN(C)Cc1cccnc1)[C@H](C)CN([C@H](C)CO)S2(=O)=O	6	-47	nt	nt	nt	nt	nt
Cc1ccc(S(=O)(=O)N(C)C[C@@H]2Oc3cc(Br)ccc3S(=O)(=O)N([C@@H](C)CO)C[C@H]2C)cc1	0	-53	nt	nt	nt	nt	nt
COc1ccc(NC(=O)N2CCCCN3[C@H](CO)[C@@H](c4ccc(C#Cc5ccccc5)cc4)[C@H]3C2)cc1	2	-8	107*	96*	104*	91*	104*
C[C@@H]1CCCCO[C@H](CN(C)Cc2ccc3c(c2)OCO3)[C@@H](C)CN([C@H](C)CO)C(=O)c2cc(NC(=O)Cc3ccccc3)ccc2O1	-1	-35	6	nt	nt	nt	nt
C[C@@H]1CN([C@@H](C)CO)C(=O)c2cc(NC(=O)Nc3ccc4c(c3)OCO4)ccc2O[C@@H](C)CCCCO[C@@H]1CN(C)CC1CCCCC1	2	-79	-43	nt	nt	nt	nt
C[C@@H]1CCCCO[C@@H](CN(C)Cc2ccc(Cl)c(Cl)c2)[C@H](C)CN([C@H](C)CO)C(=O)c2cc(NC(=O)CCC(F)(F)F)ccc2O1	-12	-88*	?	92	104*	-3	103*
COc1ccc(CNC(=O)C[C@@H]2C[C@H]3c4cc(NC(=O)CN(C)C)ccc4O[C@H]3[C@H](CO)O2)cc1	-2	3	36	nt	nt	nt	nt
CO[C@@H]1CN(C)C(=O)c2cc(NS(=O)(=O)CC(F)(F)F)ccc2OC[C@@H](C)N(Cc2nccs2)C[C@@H]1C	nt	0	9	nt	nt	nt	nt
COc1ccc(S(=O)(=O)N(C)C[C@H]2OCCCC[C@H](C)Oc3ccc(NS(=O)(=O)c4ccccc4)cc3C(=O)N([C@@H](C)CO)C[C@@H]2C)cc1	-3	nt	93	nt	nt	nt	nt
COc1ccc(NC(=O)Nc2ccc3c(c2)CC(=O)N([C@@H](C)CO)C[C@@H](C)[C@@H](CN(C)S(C)(=O)=O)O3)cc1	-3	1	25	nt	nt	nt	nt
C[C@H](CO)N1C[C@H](C)[C@@H](CN(C)C(=O)C2CCCCC2)OCCCC[C@H](C)Oc2ccc(NS(C)(=O)=O)cc2C1=O	2	5	52	nt	nt	nt	nt
CCC(=O)N1CC(=O)N2[C@H](CO)[C@@H](c3ccc(-c4cccnc4)cc3)[C@H]2C1	0	-2	nt	nt	nt	nt	nt
C[C@H]1CN([C@@H](C)CO)S(=O)(=O)c2ccc(-c3cccc(F)c3)cc2O[C@@H]1CN(C)S(=O)(=O)c1ccc(F)cc1	3	-12	127*	105*	104*	57*	38*
O=C(C[C@@H]1CC[C@@H]2[C@H](COC[C@@H](O)CN2CCC(F)(F)F)O1)NCC1CCCCC1	4	11	65	nt	nt	nt	nt
C[C@H](CO)N1C[C@H](C)[C@@H](CN(C)C(=O)C2CC2)Oc2cc(C#Cc3ccncc3)ccc2S1(=O)=O	nt	-33	123*	-15	17	-10	62*
CCN1[C@H](C(=O)N[C@H](C)c2ccccc2)[C@@H](CO)[C@@H]2Cn3c(ccc(-c4cccc(F)c4)c3=O)[C@@H]21	2	-9	76	nt	nt	nt	nt
C[C@@H]1CCCCO[C@H](CN(C)C(=O)Cc2ccccc2)[C@H](C)CN([C@H](C)CO)C(=O)c2cc(NC(=O)Nc3ccccc3)ccc2O1	nt	-84*	103*	98*	16	-10	-15
C[C@@H]1CCCCO[C@@H](CN(C)Cc2ccc3c(c2)OCO3)[C@@H](C)CN([C@@H](C)CO)C(=O)c2cc(NC(=O)Nc3ccc(F)cc3)ccc2O1	7	-26	98*	110*	81	-3	17
CO[C@H]1CN(C)C(=O)c2cc(NS(C)(=O)=O)ccc2OC[C@@H](C)N(C(=O)CN(C)C)C[C@H]1C	0	20	38	nt	nt	nt	nt
O=C(C1CC1)N1CC2(C1)[C@@H](c1ccccc1)[C@@H](CO)N2Cc1ccc(Cl)cc1	2	-27	nt	nt	nt	nt	nt
CCCN(C)C[C@@H]1Oc2cc(C#Cc3ccccc3)ccc2S(=O)(=O)N([C@@H](C)CO)C[C@H]1C	-1	-44	26	nt	nt	nt	nt
CCCNC(=O)Nc1ccc2c(c1)OC[C@H](C)N(Cc1ccccc1)C[C@H](C)[C@@H](OC)CN(C)C2=O	-19	-35	nt	nt	nt	nt	nt
COc1ccc(NC(=O)Nc2ccc3c(c2)C(=O)N([C@H](C)CO)C[C@H](C)[C@@H](CN(C)Cc2ccc(Cl)c(Cl)c2)OCCCC[C@@H](C)O3)cc1	0	-1	122*	113*	100*	2	9
SMILES	C diff growth	Pf Dd2 inh	T cruzi growth-1	T cruzi growth-2	T cruzi growth-3	NIH3T3 tox	3T3 cytotox 2
C[C@@H]1CCCCO[C@@H](CN(C)Cc2ccc3c(c2)OCO3)[C@H](C)CN([C@H](C)CO)C(=O)c2cc(NC(=O)Nc3ccccc3)ccc2O1	14	-79	?	99*	105*	12	104*
COc1ccc(S(=O)(=O)N(C)C[C@@H]2OCCCC[C@H](C)Oc3ccc(NS(=O)(=O)c4ccc(F)cc4)cc3C(=O)N([C@@H](C)CO)C[C@H]2C)cc1	5	-44	105*	109*	40	-15	5
C[C@@H]1CN([C@@H](C)CO)S(=O)(=O)c2ccc(/C=C/c3ccccc3)cc2O[C@H]1CN(C)Cc1cncnc1	-7	-89*	121*	112*	97*	54*	61*
COc1ccc(S(=O)(=O)N(C)C[C@@H]2OCc3ccccc3-c3c(n(C)c4ccccc34)C(=O)N([C@@H](C)CO)C[C@@H]2C)cc1	nt	-87*	?	100*	67	-17	24*
CN(C)C(=O)C[C@H]1CC[C@H]2[C@H](COc3ccc(NC(=O)C4CCOCC4)cc3C(=O)N2C)O1	-4	8	-59	nt	nt	nt	nt
O=C(Nc1cccc(F)c1)N1C[C@H]2[C@@H](c3ccccc31)[C@@H](CO)N2C(=O)Cc1ccccc1	-2	9	52	nt	nt	nt	nt
CCC(=O)N1CC(=O)N2[C@@H](CO)[C@@H](c3ccc(C#Cc4cccc(OC)c4)cc3)[C@@H]2C1	-5	-14	nt	nt	nt	nt	nt
C[C@@H]1CN([C@@H](C)CO)C(=O)c2ccccc2-c2ccccc2CO[C@@H]1CN(C)Cc1ccncc1	2	-10	?	38	-30	11	?
C[C@H]1CN([C@@H](C)CO)S(=O)(=O)c2ccc(C#CC3(O)CCCC3)cc2O[C@H]1CN(C)C(=O)Cc1cccnc1	-1	-8	19	nt	nt	nt	nt
CC(C)(O)C#Cc1ccc([C@H]2[C@@H](CO)N3CCCCN(C(=O)c4cccc(F)c4)C[C@H]23)cc1	9	19	110*	36	-22	-1	5
CCCN1C[C@H](C)[C@H](OC)CN(C)C(=O)c2ccc(NS(=O)(=O)c3cn(C)cn3)cc2OC[C@@H]1C	nt	44	28	nt	nt	nt	nt
